# From PubChem BioAssay
# Only some compounds are listed: those with a hit (about 2.7% of all), similar ones and a draw of the others.
# Wnt act: Wnt/beta-catenin pathway activation | Wnt/beta-catenin reporter cell assay, activator, plate reader | activation, % at 9.35 µM | hit rate 1.2% among 300,000 | AID 743398; in the data active = activation above about 30%, passing the limit was not always enough;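 note: 0% = neutral control wells and 100% = positive control wells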
# CFTR F508del cor: correctors of CFTR F508del function in bronchial epithelial cells. CFBE cells, YFP halide quenching; stimulated with forskolin plus potentiator P3; % fluorescence drop versus neutral controls. activity (quench increase), % at 7.58 µM. hit rate 0.36% among 350,000;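 active = mean added fluorescence quench of at least 8% versus neutral control, with both replicates also reaching 8%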;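 note: cells transiently co-express mutant CFTR-F508del with the halide-sensitive YFP; corrector assay measuring rescue of mutant channel to the surface after 24 h compound exposure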
# MITF TRPM1 HTS: activators of MITF-driven TRPM1 promoter activity in SK-MEL-5 cells; SK-MEL-5 TRPM1-promoter luciferase, 24 h; % of positive control, neutral wells = 0; AID 588334; activation, % at 12.5 µM; hit rate 0.75% among 300,000;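 active = mean activation of at least 80% with every replicate also reaching 80%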;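 note: 0% = neutral control wells and 100% = parthenolide positive control wells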
# HIV Env fusion: inhibitors of HIV Env-mediated cell fusion; AID 651610; HeLa-JRFL Env/CEM21 cell fusion, luciferase; hit rate 1.1% among 360,000; inhibition, % at 12.3 µM;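 active = mean replicate inhibition score of at least 50 and every replicate individually at or above 50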;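 note: 0% = plate neutral controls and 100% = maraviroc near 300 nM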
# INS-1E GSIS act: primary screen for activators of insulin secretion dependent on glucose, INS-1E cells, GLuc reporter luminescence; hit rate 0.61% among 370,000; INS-1E GLuc reporter insulin secretion, 2-3 h; activation, % at 16.6 µM;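 active = lowest replicate activation of at least 40%, so every replicate reaches that level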;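 note: 0% = median of neutral control wells and 100% = median of IBMX positive control wells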
# Starred values were filed as active, the others as inactive; ? = inconclusive; . = not tested or not shown; [ ] = another dose, or the depositor's remark.
SMILES,Wnt act,CFTR F508del cor,MITF TRPM1 HTS,HIV Env fusion,INS-1E GSIS act
Cc1nn(C)c(C)c1S(=O)(=O)N1CCCC(C(=O)N2CCN(c3ccc(Cl)cc3)CC2)C1 (stereo not given),-3,.,-13,63*,.
CCCc1cc(C(=O)Nc2ccc(C)cc2)no1,56*,-5,.,-66,.
CCCNC(=O)N1CC2(CCN(C(=O)c3cnccn3)CC2)c2c([nH]c3cc(OC)ccc23)[C@H]1CO,.,1,.,.,-4
CCCCCCOc1ccc(OC(=O)c2ccncc2)cc1,13,.,9,70*,6
COc1ccc(N(CC(=O)NCCSCc2cccc(Cl)c2)S(C)(=O)=O)cc1Cl,-1,0,11,?,-7
O=C(Nc1ccccc1C(=O)O)c1ccc(NC(=O)C2CC2)cc1,4,2,4,14,-2
O=C(C[C@@H]1CC[C@H]2[C@@H](COC[C@H](O)CN2Cc2cccc(-c3ccncc3)c2)O1)N1CCCCC1,.,0,.,.,2
c1ccc(Nc2ccnc(Nc3ccccc3)n2)cc1,71*,-1,65,-53,-24
C[C@H](CO)N1C[C@H](C)[C@@H](CN(C)S(=O)(=O)c2ccc(F)cc2)Oc2ccc(NS(=O)(=O)c3ccccc3)cc2CC1=O,.,1,.,32[16.7 µM],-18
COc1ccc(COCC23N=C4SCc5ccccc5CN4[C@H](c4ccccc4O2)[C@H]3COC(=O)c2ccccc2)cc1,.,2,.,69*[16.7 µM],.
Cc1cccc(-c2cc3nc4c(c(N5CCC6(CC5)OCCO6)n3n2)CCCC4)c1,9,0,91*,.,15
Cc1cccc(-c2ccc([C@H]3[C@H](CO)N4CCCCN(Cc5cccnc5)C[C@@H]34)cc2)c1,.,1,.,.,.
O=C(Nc1nccs1)OCc1ccccc1,34*,-2,.,-24,4
Cc1ccc(C(c2nc3ccccc3[nH]2)n2c(-c3ccccc3)nc3ccccc32)cc1 (stereo not given),-1,-3,.,58*,4
COc1cccc(S(=O)(=O)N(C)C[C@@H]2Oc3cc(C#CCC(C)C)ccc3S(=O)(=O)N([C@@H](C)CO)C[C@H]2C)c1,.,0,.,44[16.7 µM],7
C=CCN1C(=O)c2cccc3c(N4CCCCC4)ccc(c23)C1=O,-3,3,45,-14,-13
COc1ccc(C2=Nn3c(nnc3-c3ccccc3)SC2)cc1OC,.,.,.,-24,11
CCN(CC)S(=O)(=O)c1ccc(N2CCOCC2)c(NC(=O)c2ccco2)c1,-2,4,1,58*,-3
O=C(c1cccs1)N(Cc1ccc(F)cc1)C1CCS(=O)(=O)C1 (stereo not given),-2,3,6,-11,11
COc1cc2nn(-c3ccccc3N)nc2cc1OC,42*,3,.,-16,.
C[C@H](CO)N1C[C@H](C)[C@@H](CN(C)Cc2ccc(-c3ccccc3)cc2)Oc2ccc(NS(=O)(=O)c3ccc(Cl)cc3)cc2CC1=O,.,3,.,22[16.7 µM],3
COC(=O)CNC(c1ccccc1)c1cc(C)ccc1NC(=O)CNC(=O)OCc1ccccc1 (stereo not given),.,.,.,73*,-16
Nc1c(C(=O)Nc2ccc3c(c2)OCCO3)nnn1Cc1ccc(F)cc1,26,0,116*,-100,34
COc1ccc(NC(=O)Nc2ccc3c(c2)C(=O)N([C@H](C)CO)C[C@@H](C)[C@H](CN(C)S(=O)(=O)c2c(C)noc2C)OCCCC[C@H](C)O3)cc1,.,1,.,13[16.7 µM],5
C[C@H](CO)N1C[C@H](C)[C@H](CN(C)S(=O)(=O)c2ccc(F)cc2)Oc2c(NC(=O)C3CC3)cccc2C1=O,.,-5,.,-24[16.7 µM],2
SMILES,Wnt act,CFTR F508del cor,MITF TRPM1 HTS,HIV Env fusion,INS-1E GSIS act
CC1(C)CC2CC(C)(CN2C(=O)Cc2ccccc2)C1 (stereo not given),-3,.,.,-37,.
CCc1cc(C(=O)Nc2ccc(C)cc2Br)cs1,70*,.,.,-136,.
CN1CCn2cnc(C(=O)N3CCN(c4ccccc4)CC3)c2C1=O,-2,-2,.,3,9
CC1CCc2nc(NC(=O)Cc3cccs3)sc2C1 (stereo not given),-3,.,126*,.,.
CCCNc1nc2c(c(=O)n(C)c(=O)n2C)n1CCc1ccccc1,.,.,-2,46,.
CCC1(c2ccc(Cl)cc2)NC(=O)N(CC(=O)NC2CCCCCC2)C1=O (stereo not given),3,-6,8,-23,-46
COc1ccc(S(=O)(=O)Nc2ccc3c(c2)C(=O)N([C@H](C)CO)C[C@@H](C)[C@H](CN(C)Cc2ccc(C(F)(F)F)cc2)OCCCC[C@@H](C)O3)cc1,.,-2,.,64*[16.7 µM],-23
COc1cccc(NC(=O)Nc2nccc(C)n2)c1,7,2,-5,5,7
C[C@H]1CN=C(N(C)C)N1CC1CCCC1,-4,-1,-10,-26,54*
C=CCOc1ccc(-c2nc3c(c(=O)[nH]c(=O)n3CCCC)n2C)cc1Br,-1,6,22,7,51*
O=C(Nc1ccc2c(c1)OCO2)c1cc(-c2cccc(O)c2)on1,21,5,115*,-11,4
C[C@H](CO)N1C[C@H](C)[C@H](CN(C)CC2CCOCC2)Oc2cc(C#CC3CC3)ccc2S1(=O)=O,.,0,.,-16[16.7 µM],-6
O=C1c2ccccc2C(=O)N1OCCOCCOCCBr,.,.,-1,.,-16
CCS(=O)(=O)Nc1ccc2c(c1)C(=O)N(C)[C@@H]1CC[C@@H](CC(=O)Nc3ccccc3)O[C@@H]1CO2,.,-1,.,-1[16.7 µM],-1
COC(=O)c1ccsc1NC(=O)c1ccccc1,-3,8.6*,-4,-9,6
COc1ccc(/[N+]([O-])=C/c2ccoc2)cc1,41*,-4,106*,.,.
CC1(C)Cc2c(c(N3CCOCC3)nc3sc(C(=O)Nc4cccc(Cl)c4)c(N)c23)CO1,2,-1,0,1,0
Cc1ccccc1CCN(C(=O)c1csnn1)C(C(=O)NC1CCCC1)c1ccncc1 (stereo not given),0,4,-7,79*,1
CC(=O)Nc1cccc(NC(=O)c2ccc(C)c([N+](=O)[O-])c2)c1,58*,-3,28,-6,-3
O=C(O)/C=C\c1cccc(-n2nnnc2SCc2ccccc2F)c1,-1,0,-1,0,52*
CCCC(=O)Nc1ccc2c(c1)C(=O)N(C)C[C@H](OC)[C@H](C)CN(C(=O)CN(C)C)[C@@H](C)CO2,.,1,.,.,14
O=C(C[C@@H]1CC[C@@H](NC(=O)Cc2cccnc2)[C@@H](CO)O1)Nc1ccccc1,.,-1,.,.,3
Nc1ncnc2c(C3OC(CO)C(O)C3O)c[nH]c12 (stereo not given),-5,2,-99,95*,-10
Cc1cnc(NC(=O)CCCNC(=O)c2ccc(Cl)cc2)s1,52*,-2,38,-34,2
CCC1(c2ccc(F)cc2)NC(=O)N(CC(=O)NC2CC2)C1=O (stereo not given),31*,-1,0,.,26
CN(C(=O)c1ccc(NC(=O)Cc2ccc(NC(=O)C3CCCN(C(=O)CCc4ccccc4)C3)cc2)cc1)C1CC1 (stereo not given),-9,0,-18,56*,-10
CN1CCN(/N=C/c2ccc(Cl)c(Cl)c2)CC1,.,.,88*,10,5
O=C(Nc1ccc(N2CCCC2)c(Cl)c1)c1ccco1,41*,.,48,-180,.
